In PubChem BioAssay (NCI):
The panel holds about 83,000 compounds, 20% with a hit somewhere; the sample as a whole holds those more often.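 How to read the values: 0–100, growth inhibition (40 = 60% inhibited); 0, no net growth; -100 to 0, cell death (-40 = 40% of starting cells died; -100 = all dead).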 Unmarked numbers belong to inactive results. The source made the active and inactive calls. How the source made its calls: active means growth percent below 10; inactive means the rest.

How the values were obtained:
Assay in all cases: NCI-60 one-dose screen, 48 h (100 = growth as untreated, 0 = no growth, -100 = all killed)
Conditions in all cases: 10 µM unless noted
[1] = test system: NCI-H23 lung
[2] = test system: NCI-H226 lung
[3] = test system: NCI-H322M lung
[4] = test system: HOP-62 NSCLC
[5] = test system: NCI-H460 lung
[6] = test system: HOP-92 NSCLC
[7] = test system: NCI-H522 lung
[8] = test system: A549/ATCC NSCLC
[9] = test system: 786-0 renal
[10] = test system: COLO 205 colon
[11] = test system: DU-145 prostate
[12] = test system: K-562 leukemia
[13] = test system: MALME-3M melanoma
[14] = test system: MDA-MB-231 breast
[15] = test system: RXF 393 renal
[16] = test system: SF-268 CNS
[17] = test system: SF-295 CNS
[18] = test system: SF-539 CNS
[19] = test system: UACC-257 melanoma
[20] = test system: M14 melanoma

SMILES	growth [1]	growth [2]	growth [3]	growth [4]	growth [5]	growth [6]	growth [7]	growth [8]	growth [9]	growth [10]	growth [11]	growth [12]	growth [13]	growth [14]	growth [15]	growth [16]	growth [17]	growth [18]	growth [19]	growth [20]
COc1ccc(C2NC(=O)C(C#N)c3c2sc2c(F)cccc32)cc1 (stereo not given)	76.3%	60.3%	65.3%	46.4%	28.6%	54.2%	20.1%	42.6%	71%	91.6%	67.8%	14.1%	47.2%	71.2%	55.9%	62%	30.5%	39.5%	63.9%	33.3%
COc1ccc(C(C(=O)O)c2ccc(OC)cc2)cc1	113%	104%	121%	112%	117%	106%	106%	116%	107%	117%	105%	105%	128%	120%	128%	103%	104%	105%	110%	114%
CCCCCCCCCCCCCCCCCCNC(=S)N/N=C/c1ccc(OC)c(OC)c1	93.9%	99.2%	98.7%	98.6%	103%	69.4%	94.6%	98.3%	102%	104%	102%	98.8%	87.4%	92.7%	110%	98.7%	95.7%	93.6%	100%	104%
Cn1cc(-c2nnc(-c3cn(C)c4ncccc34)s2)c2ccccc21	84.6%	96%	92.7%	65.8%	75.1%	30.2%	32.1%	57.6%	78.4%	64.1%	73.6%	27.8%	29.1%	40.2%	78.4%	72.1%	47.7%	45.8%	96.1%	92.8%
CCCn1ccnc1C(O)c1ccc(OCc2ccccc2)c(OC)c1 (stereo not given)	90.7%	97.4%	90.1%	87.5%	103%	68.1%	66.1%	97.7%	96.6%	93.2%	104%	107%	80.9%	93.7%	112%	93.4%	76.4%	92.8%	93.6%	97.2%
C=C(C)[C@@H]1CC[C@]2(C(N)=O)CC[C@]3(C)[C@H](CC[C@@H]4[C@@]5(C)C/C(=C/c6cccnc6)[C@H](O)C(C)(C)[C@@H]5CC[C@]43C)[C@@H]12	28.1% [100 µM]	22.8% [100 µM]	35.6% [100 µM]	27.5% [100 µM]	5.04% [100 µM] (active)	23.4% [100 µM]	8.63% [100 µM] (active)	23.1% [100 µM]	22.7% [100 µM]	-36.6% [100 µM] (active)	38.2% [100 µM]	5.36% [100 µM] (active)	5.89% [100 µM] (active)	28.9% [100 µM]	13.4% [100 µM]	45.6% [100 µM]	23.9% [100 µM]	25.1% [100 µM]	38% [100 µM]	33.8% [100 µM]
CC1(C)CC[C@]2(C(=O)OC(=O)[C@]34CCC(C)(C)C[C@@H]3C3=CC[C@@H]5[C@@]6(C)CCC(=O)C(C)(C)[C@@H]6CC[C@@]5(C)[C@]3(C)CC4)CC[C@]3(C)C(=CC[C@@H]4[C@@]5(C)CCC(=O)C(C)(C)[C@@H]5CC[C@]43C)[C@H]2C1	58.9% [100 µM]	68.1% [100 µM]	86.9% [100 µM]	74.7% [100 µM]	58.3% [100 µM]	45.6% [100 µM]	56.2% [100 µM]	76.5% [100 µM]	64.1% [100 µM]	88.6% [100 µM]	77.4% [100 µM]	36.4% [100 µM]	81.2% [100 µM]	45.7% [100 µM]	62.6% [100 µM]	63.4% [100 µM]	76.5% [100 µM]	61.6% [100 µM]	69% [100 µM]	77.9% [100 µM]
